# Inconclusive results are not listed. A call without a number means that no potency is given here. Calls of active or inactive are those of the source. Calls come from the whole dose curve; as a rule, active = well fitted inhibition curve with a large enough effect; inconclusive = small, poorly fitted or top-dose-only effect; inactive = no such curve, though single readings can be large or run the other way.
# Test: BET inhibitor-based combinations targeting novel dependencies in MECOM-rearranged (r) AML: UCSD-AML1 cell line (AID 2202235); note: nearly all actives have a fitted effect of over 40% in size
# Conditions: UCSD-AML1 AML cells viability, CellTiter-Glo, 48 h; series mostly up to 46 µM
# Source text: Ecotropic viral insertion site 1 (EVI1) is located on chromosome 3q26.2 as part of the MECOM (MDS and EVI1 complex) locus. Under normal hematopoiesis, EVI1 is a regulator of hematopoietic stem cell maintenance and self-renewal and EVI1 levels decrease as the cells differentiate. In approximately 5-10% of de novo acute myeloid leukemia (AML) EVI1 is aberrantly expressed, including Chromosomal inv(3)(q21;q26.2) or t(3;3)(q21;q26.2) alterations (MECOM-r) that account for about 50% of AML with EVI1 overexpression 31. AMLs with high levels of EVI1 have a poor prognosis and an overall survival time averaging between 10-14 months. EVI1 overexpression confers resistance in leukemia cells, highlighting the need to develop new targeted therapies for EVI1 overexpressing AMLs. Here, we performed an unbiased chemical drug screening by evaluating the single agent activity of a collection of 2,480 oncology-focused, approved and investigational drugs (NCATS Mechanism Interrogation Plates, MIPE v5.0) against a panel of seven AML cell lines. These included four MECOM-r cell-lines (AML-191, AML-194, UCSD-AML1 and HNT-34) and three non-MECOM-r AMLs (MV4-11, OCI-AML3 and SET-2). Exploiting the mechanistic redundancy built in the library, we identified target-level sensitivities in MECOM-r AML cells and relative activity as compared to other AML subtypes.
# A collection of 2480 mechanistically annotated dugs (MIPE v5.0) was used to screen four 3q26.2 rearranged AML cell lines and three non-3q26.2 rearranged AML cell lines. This library purposely exploits redundancy by including multiple inhibitors of key onco-targets, while simultaneously encompassing mechanistic diversity, targeting more than 800 distinct mechanisms of action. Briefly, cells were seeded in 5 uL of growth media using a Multidrop Combi dispenser into 1536 well white polystyrene tissue culture treated plates (Corning) at a density of 500cells/well. For each cell-line, for each of the 2480 drugs in MIPE v5.0 library, an 11-point dose curve was generated via a 1536 pin-tool. Plates were incubated for 48 hr at standard incubator conditions, covered by a stainless steel gasketed lid to prevent evaporation. Cell viability was determined by luminescence based, Cell Titer Glo assay (Promega). In detail, 3 uL of Cell Titer Glo were added to each well and plates were incubated at room temperature for 15 min with a stainless-steel lid in place. Luminescence readings were taken using a Viewlux (PerkinElmer) with a 2 s exposure time per plate. Compound dose-response curves were normalized to DMSO and empty well controls on each plate. Quantitative drug activity data from dose-response curves was determined utilizing area Under the Curve (AUC) and Z-transformed AUC (Z-AUC, a mean-centering transformation applied to each individual cell-line screened).
# Potency is the fitted concentration of half-maximal effect.
SMILES,Potency,viability (% of control)
CCC(=O)O[C@]1(C(=O)SCF)[C@H](C)C[C@H]2[C@@H]3C[C@H](F)C4=CC(=O)C=C[C@]4(C)[C@@]3(F)[C@@H](O)C[C@@]21C,inactive,
OC[C@H](Cc1ccccc1)Nc1nc(Oc2ccc3c(c2)CCC3)nc2c1ncn2Cc1ccc(-c2ccccc2)cc1,4.68 µM (active),
Nc1cccc(-c2cc3c(Oc4cccc(O)c4)ncnc3[nH]2)c1,8.33 µM (active),
CC(C)Cn1cnc2c(N)nc3ccccc3c21,inactive,
CC(=O)SC[C@@H](C)C(=O)N1CCC[C@H]1C(=O)N[C@@H](Cc1ccccc1)C(=O)O,inactive,
O=C(Nc1ccccc1-c1cn2c(CN3CCNCC3)csc2n1)c1cnc2ccccc2n1,8.33 µM (active),
O=C([C@@H](Cc1cccc(C(F)(F)F)c1)NS(=O)(=O)c1cc(F)c2c(c1)CCNC2)N1CCCC1,inactive,
Cc1cc(Nc2ncc(Cl)c(Nc3ccccc3S(=O)(=O)C(C)C)n2)c(OC(C)C)cc1C1CCNCC1,10.5 µM (active),
COc1cc(OC)c(/C=C/S(=O)(=O)Cc2ccc(OC)c(NCC(=O)O)c2)c(OC)c1,0.263 µM (active),
COc1ccc(CCN(C)CCCC(C#N)(c2ccc(OC)c(OC)c2)C(C)C)cc1OC (stereo not given),16.6 µM (active),
COc1ccc(C=Cc2cc(OC)c(OC)c(OC)c2)cc1NC(=O)[C@H](N)CO,0.372 µM (active),
CCS(=O)(=O)c1cccc(-c2cc(C(=O)NC3CCN(C)CC3)c(C)c3[nH]c4ncc(C)cc4c23)c1,0.934 µM (active),
CCn1nc(C2CCN(C(=O)CCO)CC2)nc1-c1cnc(N)c(-c2nnc(C(C)(C)C)o2)n1,5.9 µM (active),
COc1ccc(-c2nc3ccc(C4=NNC(=O)CC4C)cc3[nH]2)cc1 (stereo not given),11.8 µM (active),
CN1C(=O)N[C@@H](Cc2c[nH]c3c(Cl)cccc23)C1=O,inactive,
COc1nc(C)cnc1NS(=O)(=O)c1cccnc1-c1ccc(-c2nnco2)cc1,inactive,
NCCS(=O)(=O)O,inactive,
Cc1ccc(Nc2nccc(N(C)c3ccc4c(C)n(C)nc4c3)n2)cc1S(N)(=O)=O,18.6 µM (active),
CN1CCC(COc2cnc(-c3cccc(Cn4nc(-c5cccc(C#N)c5)ccc4=O)c3)nc2)CC1,inactive,
Cc1cc(F)c(C(=O)Nc2cccc(-c3nncn3C(C)C)n2)cc1-n1cnc(C2CC2)c1,16.6 µM (active),

SMILES,Potency,viability (% of control)
O=C1CCCC(=O)C1C(=O)c1ccc(C(F)(F)F)cc1[N+](=O)[O-],inactive,
O=C(O)c1ccc(O)c2ncc(N3CCOCC3)cc12,inactive,
CCCC1OC2C[C@@H]3[C@H]4CCC5=CC(=O)C=C[C@]5(C)[C@H]4C(O)C[C@]3(C)[C@]2(C(=O)CO)O1 (stereo not given in full),inactive,
O=C1Nc2ccc(I)cc2/C1=C/c1cc(Br)c(O)c(Br)c1,inactive,
C[C@](N)(Cc1ccc(O)c(O)c1)C(=O)O,inactive,
Cn1cc(-c2ccc3nnc(Sc4ccc5ncccc5c4)n3n2)cn1,inactive,
NC(=O)c1cnccn1,inactive,
CC(C)NC(=O)N1CC[C@H](N=C2Nc3cc(F)ccc3N(CC(F)F)c3ccc(Cl)cc32)C1,,104% [at 8.46 µM] (inactive)
C[C@@H](N)c1ccc(C(=O)Nc2ccnc3[nH]ccc23)cc1,18.6 µM (active),
COC[C@H](NC(=O)c1cnc(C)s1)C(=O)N[C@@H](COC)C(=O)N[C@@H](Cc1ccccc1)C(=O)[C@@]1(C)CO1,0.132 µM (active),
O=C(Nc1ccc(F)c(C(F)(F)F)c1)Nc1nnc(-c2ccncc2)s1,inactive,
O=C(c1ccccc1)c1ccc2n1CCC2C(=O)O (stereo not given),inactive,
COC(c1ccccc1)(c1ccccc1)[C@H](Oc1nc(C)cc(C)n1)C(=O)O,inactive,
N#Cc1c(C2CCNCC2)cc(-c2c(O)cccc2OCC2CC2)nc1N,16.6 µM (active),
O=[N+]([O-])c1cn2c(n1)OC[C@@H](OCc1ccc(OC(F)(F)F)cc1)C2,inactive,
CS(=O)(=O)N1CCN(Cc2cc3nc(-c4cccc5[nH]ncc45)nc(N4CCOCC4)c3s2)CC1,0.468 µM (active),
NC(=O)OCC(COC(N)=O)c1ccccc1,inactive,
Cc1nnc(C(C)C)n1C1CC2CCC(C1)N2CCC(NC(=O)C1CCC(F)(F)CC1)c1ccccc1 (stereo not given),inactive,
CCOc1cc2ncc(C#N)c(Nc3ccc(F)c(Cl)c3)c2cc1NC(=O)/C=C/CN(C)C,1.48 µM (active),
Cc1cc(C(=O)Nc2cc(Oc3ccc4nc(NC(=O)C5CC5)cn4n3)ccc2C)n(C)n1,9.34 µM (active),

# Source: PubChem BioAssay (NCATS)
